Experimental data as given in PubChem BioAssay AID493168 (National Center for Advancing Translational Sciences (NCATS), 2011).
Records with an inconclusive call do not appear. Values without a mark were called inactive. Active and inactive are the calls of the source. Calls come from the whole dose curve; as a rule, active = well fitted inhibition curve with a large enough effect; inconclusive = small, poorly fitted or top-dose-only effect, or effect the other way; inactive = flat fitted curve, though single readings scatter.

The compounds below were run against Ubiquitin carboxyl-terminal hydrolase 2 (Homo sapiens) (UniProt O75604) (assay: Confirmation Assay for Inhibitors of Ubiquitin-specific Protease USP2a Using CHOP2 as the Reporter). Conditions: USP2 core, Ub-CHOP2 coupled reporter fluorescence; series mostly up to 38.3 µM; activity change, negative = inhibition: at the top concentration.
Sequence of Ubiquitin carboxyl-terminal hydrolase 2 (Homo sapiens) (O75604 whole entry, looked up): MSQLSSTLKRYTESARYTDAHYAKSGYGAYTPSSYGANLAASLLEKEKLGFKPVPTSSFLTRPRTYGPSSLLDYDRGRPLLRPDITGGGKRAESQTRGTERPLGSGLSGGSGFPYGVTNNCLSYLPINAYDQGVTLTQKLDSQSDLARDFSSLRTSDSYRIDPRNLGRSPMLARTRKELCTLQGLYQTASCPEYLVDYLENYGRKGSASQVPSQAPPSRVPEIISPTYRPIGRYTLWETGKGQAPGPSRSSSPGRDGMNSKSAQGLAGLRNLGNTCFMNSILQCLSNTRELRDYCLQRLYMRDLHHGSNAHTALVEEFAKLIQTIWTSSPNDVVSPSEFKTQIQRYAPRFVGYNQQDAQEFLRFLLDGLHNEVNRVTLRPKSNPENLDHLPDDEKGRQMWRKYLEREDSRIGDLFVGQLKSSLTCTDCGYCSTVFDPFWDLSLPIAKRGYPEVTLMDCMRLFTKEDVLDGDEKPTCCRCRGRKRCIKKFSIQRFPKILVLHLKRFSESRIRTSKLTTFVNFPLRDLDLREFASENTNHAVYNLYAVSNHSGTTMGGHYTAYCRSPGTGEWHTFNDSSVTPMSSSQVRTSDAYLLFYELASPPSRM
Procedure, shortened: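 Ub-CHOP2 cleavage coupled to reporter activation was read by fluorescence after 60 min at RT, with 25 nM final Ub-CHOP2 and substrate. Enzyme (10 nM final USP2 core) first sat 30 min with compound; data were normalized to NEM and fitted to concentration-response curves.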
Note: nearly all actives have a fitted effect of over 55% in size.
Potency is the fitted concentration of half-maximal effect.
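Throughout, for activity change, negative = inhibition: plate controls were DMSO wells for no effect and full inhibition by NEM control for full effect.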

| Compound | activity change, negative = inhibition [%] | Potency |
| --- | --- | --- |
| O=C(Cc1ccc(S(=O)(=O)N2CCOCC2)s1)NCCC(c1ccccc1)c1ccccc1 | -17 | – |
| Cc1ccc(O)c(CC(C)C)n1 | -2.58 | – |
| CC(C)c1ccc(NC(=O)C(c2ccc3c(c2)OCO3)N2CCCCC2)cc1 (stereo not given) | 1.37 | – |
| C=CCn1c(O)c(C(CC)=NCCN2CCOCC2)c(=O)[nH]c1=O | 5.16 | – |
| C[C@@H]1CN([C@@H](C)CO)C(=O)c2cc(NC(=O)CCC(F)(F)F)ccc2O[C@H]1CN(C)S(=O)(=O)c1ccc(Cl)cc1 | 0.826 | – |
| O=C(COC(=O)c1c2c(nc3ccccc13)/C(=C/c1ccco1)CC2)NC1CCCC1 | – | 14.7 µM (active) |
| Cc1ccc(CNC(=O)CCNS(=O)(=O)c2ccc(C)cc2)cc1 | -2.25 | – |
| Cc1c(O)c(CN2CCCC2)cc2c3c(c(=O)oc12)CCC3 | -1.61 | – |
| CCc1c(O)nc(SCC(=O)Nc2ccccc2OC)[nH]c1=O | 3.26 | – |
| N#CNC(=Nc1cccc(F)c1)SCc1cccc(F)c1 | -0.652 | – |
| N#CC(c1ccccc1)c1ccc(C(=O)c2ccc(F)cc2)cc1 (stereo not given) | 3.03 | – |
| O=C(Nc1ccccc1)c1cc(Cl)nc2ccccc12 | -1.69 | – |
| Cc1ccc2[nH]c(C)c(CCNC(=O)c3cc4cc([N+](=O)[O-])ccc4oc3=O)c2c1 | -1.5 | – |
| COc1ccc(NC(=O)CSc2nnc(-c3ccccc3Cl)n2Cc2ccco2)c(OC)c1 | 0.298 | – |
| C#CCOCCOCCOCCNc1nc(N2CCN(C(=O)CCCCCCCCCCNC(=O)Cn3cc(C[C@@H](C)O)nn3)CC2)nc(N2CCN(C(=O)CCCCCCCCCCNC(=O)[C@@H]([C@H](C)CC)n3cc(CCCCCN)nn3)CC2)n1 | – | 11.7 µM (active) |
| CCOC(=O)c1ccc(NC(=O)C2=C(C)Nc3nc(CCCO)nn3C2c2cccc(C)c2)cc1 (stereo not given) | -2.56 | – |
| O=C(CSc1ncccc1-c1nc2ccccc2[nH]1)Nc1ccc2c(c1)OCCO2 | -2.15 | – |
| Cc1ccc(C(=O)C(=S)N2CCOCC2)cc1 | 1.38 | – |
| CN1CCN(CCCCOc2ccc(F)cc2)CC1 | -1.91 | – |
| CCCSCCCNC(=O)CC1Oc2ccccc2NC1=O (stereo not given) | -2.19 | – |

| Compound | activity change, negative = inhibition [%] | Potency |
| --- | --- | --- |
| Cc1ccc(-c2c(C#N)c(N)nc3c2CCCCC3)o1 | 3.04 | – |
| CC1(C(=O)O)Sc2[nH]c(=O)sc2C2c3ccccc3OC(=O)C21 (stereo not given) | -1.68 | – |
| CN1CCN(CCC(=O)N/N=C/c2cc([N+](=O)[O-])ccc2O)CC1 | -3.37 | – |
| COc1cccc(C(=O)NC(C)c2ccc(-c3ccccc3)cc2)c1OC (stereo not given) | -3.09 | – |
| O=C(CSc1nnnn1-c1ccc(F)cc1)c1ccc(O)c(O)c1 | -2.57 | – |
| COCCNCC(=O)N1CCCCCC1 | 0.293 | – |
| CC(=O)O[C@H]1[C@H](O)[C@H](Oc2c(O)c(C)c3c4c2[C@@H](C)CC[C@@H]4[C@@H](C)C[C@H]3C=C(C)C)O[C@@H](C)[C@H]1O | -3.83 | – |
| NS(=O)(=O)c1ccc(NC(=O)CN2CCCCC2)cc1 | -1.04 | – |
| Cc1ccc(NC(=O)c2onc(C)c2Cl)cc1 | -4.53 | – |
| CC(C)(C)C1C=C(Sc2ccccc2)C(=O)O1 (stereo not given) | -0.936 | – |
| CCN(CC)S(=O)(=O)c1ccc(Cl)c(NC(=O)COC(=O)c2c(C)noc2C)c1 | 9.62 | – |
| Cc1ccc(NC(=O)c2cc3c(=O)oc4ccccc4c3s2)nc1 | -0.826 | – |
| O=C(Nc1ccc2nc(-c3ccco3)c(-c3ccco3)nc2c1)N1CCN(c2ccccn2)CC1 | – | 16.5 µM (active) |
| Cc1ccc(S(=O)(=O)N2CCOCC2)cc1NC(=O)CN1C(=O)NC(C)(c2ccc(Cl)cc2Cl)C1=O (stereo not given) | 4.88 | – |
| CCCc1nc(SCC(N)=O)[nH]c(=O)c1CC | 5.12 | – |
| CCCCCCCCCC[N+](C)(C)CC/C=C1/c2ccccc2Sc2ccc(Cl)cc21 | – | 13.1 µM (active) |
| O=C(C1CCCN(S(=O)(=O)c2cccc3cccnc23)C1)N1CCN(c2ccccc2F)CC1 (stereo not given) | -4.76 | – |
| COc1ccc(-c2nc(C#N)c(NCC3CCCO3)o2)cc1OC (stereo not given) | -2.32 | – |
| Nc1c(C(=O)NCC2CCCO2)sc2nc3c(c(-c4ccco4)c12)CC/C3=C\c1ccco1 (stereo not given) | – | 4.14 µM (active) |
| CC(=O)Nc1ccc(NC(=O)C2CCCN(S(=O)(=O)c3ccc(Cl)cc3)C2)cc1 (stereo not given) | 10.2 | – |
